In the supplement of paper PMC3334620:
Over roughly 33,000 sequences, “E-score (-0.5 to 0.5)” has its median near -0.035; the highest 2% begin near 0.34. The full list was thinned out, with the highest values kept by preference.

Target: T1, Mot3 (UniProt P54785)
T1 sequence: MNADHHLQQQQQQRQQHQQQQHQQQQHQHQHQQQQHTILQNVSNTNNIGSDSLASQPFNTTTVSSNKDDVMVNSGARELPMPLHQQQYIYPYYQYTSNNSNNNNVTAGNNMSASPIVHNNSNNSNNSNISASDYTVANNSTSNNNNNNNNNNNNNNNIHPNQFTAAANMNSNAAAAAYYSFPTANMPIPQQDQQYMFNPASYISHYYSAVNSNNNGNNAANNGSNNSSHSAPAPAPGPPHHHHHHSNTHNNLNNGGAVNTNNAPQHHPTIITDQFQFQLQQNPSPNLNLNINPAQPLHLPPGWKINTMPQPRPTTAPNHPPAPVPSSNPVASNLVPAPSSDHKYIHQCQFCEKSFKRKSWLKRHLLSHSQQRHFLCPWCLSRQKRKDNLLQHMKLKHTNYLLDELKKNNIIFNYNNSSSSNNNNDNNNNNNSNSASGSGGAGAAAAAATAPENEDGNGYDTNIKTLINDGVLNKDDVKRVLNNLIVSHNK
Experiment: PBM E-score (8-mer binding enrichment) (E-score (-0.5 to 0.5)); higher = stronger / more preferred TF binding
Settings: protein concentration: 200 nM; construct: GST-full length
Description: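 Universal 'all 10-mer' protein binding microarrays (Agilent AMADID 015681) probed with GST-tagged S. cerevisiae TFs (full-length or DBD) made by in vitro transcription/translation (PURExpress), about 100-200 nM. Bound TF was detected with fluorescent anti-GST. Each ungapped 8-mer (which stands for itself and its reverse complement) is scored by the PBM enrichment score (E-score), a modified Wilcoxon-Mann-Whitney statistic from -0.5 to +0.5, computed with the Universal PBM Analysis Suite. Scale: above 0.35 generally sequence-specific binding.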

Sequence | PBM E-score
AGGCACCC | 0.491
ACGCGTAA | 0.317
TCAAGGCA | 0.458
CGACAGTA | -0.196
CATGTTAC | 0.332
ATATACGA | 0.14
CGCGTGTA | 0.375
GAGTGTAA | 0.249
ATACATGC | 0.361
ATGGCATC | -0.162
AATTACAG | 0.27
AACAGGAC | 0.19
CATCTGGC | -0.139
AAACACGA | 0.292
ACACGCGA | 0.292
TCGACTAA | -0.0673
CATCTACA | 0.262
CAGGCTCA | 0.392
ACTGTAAG | 0.0605
ACAAGGCG | 0.109
CCCAACGA | -0.0748
AACGTTAT | 0.123
AGGTAATG | 0.279
CGACACGC | 0.157
GACTGATA | -0.216

Sequence | PBM E-score
AGGCCTCC | -0.166
ATGGCGAC | -0.254
AGCAGGAG | -0.0982
ATAGGTAG | 0.109
TCAACCAA | 0.0249
TAGTTCCA | 0.00515
CAATGTAG | 0.234
CCATCCGC | -0.164
ATAGGCAG | 0.234
GTCGCAAA | 0.0742
GCTAGGTA | -0.0278
AGTGTTAA | 0.264
ATGCAGGC | 0.342
GATTACAC | 0.419
CTTAGAAA | 0.11
CGTAGCCC | -0.0561
CAGAAACG | 0.0904
TACAGGGA | 0.0536
CAGAAAAG | -0.0566
AATACACT | 0.259
GATGCCTA | 0.439
CACAGGAG | 0.0555
GCATTAGA | -0.0607
ATCAGCCC | -0.272
AGACGTTC | -0.008

Sequence | PBM E-score
CAGGTAAA | 0.383
AAAAGGCG | 0.278
ATGTTTTA | 0.362
AGGGTCTA | -0.153
TGGGCACA | 0.356
GGGAGGGA | -0.149
AAGACCAT | -0.234
CATTACAC | 0.384
CAATTGCA | -0.0452
CGGAACGC | -0.0837
ATTTAGGC | 0.339
CATGTAAC | 0.382
TAAGGATA | -0.102
CTGCAACA | 0.0762
AGCTAACC | -0.152
CGCATGTA | 0.356
AGGGCAAA | -0.0247
ACACGGTC | 0.349
CGGGCAAA | 0.0704
CAAGGCCG | -0.0783
AAGGTAGT | -0.0675
CCACATGA | 0.0141
TATAGGGA | -0.0815
GCTATGCA | -0.154
CACCCTTC | -0.121

Sequence | PBM E-score
CACTTTGG | -0.0925
ATCGCTTC | -0.178
AACGGTTC | -0.172
CAAGTAGG | 0.105
CGGCAAAG | -0.226
CGGAAACA | 0.0963
CAGCACTA | -0.113
ATGTAATA | 0.405
GATACACA | 0.14
GGTGCGAC | -0.251
CCCAGCGC | -0.0444
AGTGGCCA | -0.158
CGATTACA | 0.357
GGTAAACA | 0.323
TAACATGA | 0.363
CACGCGCC | 0.181
CCAAGGCC | -0.14
TGTAGGAA | 0.406
TATCGGCA | -0.0281
CCTAGGAC | -0.0674
ACACGTGT | 0.363
ACCTAGCA | 0.0477
CGAAGGAA | 0.39
AATACACA | 0.389
CTGTTAAC | 0.199

Sequence | PBM E-score
ATGTGTAC | 0.285
AGAAGGAC | -0.198
CGATACTC | -0.259
AGGTACAA | 0.363
GTGTTAAC | 0.352
CCAACACG | 0.299
ATTTTCAA | 0.12
GATTACAA | 0.359
AGTATCGA | 0.122
GATTACGC | 0.23
CGTAGGAA | 0.351
AGCACCGA | -0.168
CAGTACTG | -0.132
GGGTAAAC | -0.0508
ACTGGCCC | -0.252
ATTTACAG | 0.228
CTTGCCTC | 0.425
GTGTGTAA | 0.394
GAAGGATA | -0.0542
GACCTTCA | -0.083
CCCAGGCC | -0.191
GAAAAGGC | 0.228
AGCGAAGC | -0.0443
AATGCCCG | -0.316
GGCCCTAC | -0.281

Sequence | PBM E-score
CTTGCCGC | -0.231
GGCGTGCA | -0.243
AGATGTAA | 0.272
GCAGACAC | -0.00428
GGCCTGAA | -0.277
AAGCCCCT | -0.195
GCCTGTAC | 0.338
AAACCTCG | -0.21
AAGGGAAA | 0.0842
GAATCTAA | -0.0012
GAACATGA | 0.238
ATACACAT | 0.3
ACGTATCC | -0.129
CCCATGAG | -0.314
ATTACCTA | 0.332
CTAGACAC | 0.0958
AGGCAACA | 0.482
AGTCTGAA | -0.204
GCCTGCGA | 0.35
CTTTACAC | 0.415
CAGGAGGC | -0.0461
CACTACGG | -0.1
CCCAGTGA | -0.203
AAACGTGT | 0.344
AACACGGC | 0.257

Sequence | PBM E-score
GATGTACA | 0.259
CGGAACTA | -0.265
ACGTAATA | 0.35
AACCGTAG | -0.229
TACATGGA | 0.346
CATGTAGG | 0.374
CCACAAGG | 0.094
AATGTGTA | 0.289
GCCAGCGC | -0.236
TATTTACA | 0.386
ACGTACCG | 0.00315
ATAATTAC | 0.258
AGCGCTTG | -0.185
AGTACACC | 0.052
ATACACAG | 0.332
GACCTCAC | -0.243
ACTCCAAG | -0.0115
AACGTGTC | 0.273
TCTACACA | 0.361
AGCAGGCC | -0.0206
ATGTATAA | 0.256
CTAGGATC | -0.0652
